Drawing on PubChem BioAssay AID1345085 (National Center for Advancing Translational Sciences (NCATS), 2018), this text covers Potency for 31 compounds.

Records with an inconclusive call do not appear. Where a call stands in place of a potency, no number is given. Calls of active or inactive are those of the source. The call rests on the fitted dose curve; in most records, active means well fitted cell-killing curve with a large enough effect; inconclusive means small, poorly fitted or top-dose-only effect, or effect the other way; inactive means no such curve, though single readings can be large or run the other way.
Potency means the concentration at half of the fitted maximal effect.

For the assay, the system named is SW626. The assay can be described thus: Confirmatory qHTS for gynecologic anti-cancer compounds from libraries of approved drugs and bioactive compounds. Further: nearly all actives have a fitted effect of over 55% in size. The following applies: gynecologic cancer cell panel viability, ATPlite luminescence, 48 h; series mostly up to 57.6 µM. The method, boiled down: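 ATPlite luminescence read-out of cell viability; IC50 from 11-point 1:3 titrations, 57.5 uM to 0.977 nM, 48 h compound exposure at 37 C, 5% CO2. Cells seeded at 1,000/well 16 h before dosing.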
(In general: Quantitative high-throughput screening tests each substance at several concentrations.)
Turning to `CC(C)[C@@H](CS(=O)(=O)C(C)C)N1C(=O)[C@@](C)(CC(=O)O)C[C@H](c2cccc(Cl)c2)[C@H]1c1ccc(Cl)cc1`, the Potency result was “inactive”.
In the case of `Nc1ncnc2c1ncn2[C@@H]1O[C@H](CO)C[C@H]1O`, the Potency result is “inactive”.
For `Cc1nc2ccc(CN(C)c3ccc(C(=O)NC(CCC(=O)O)C(=O)O)s3)cc2c(=O)[nH]1` (stereo unspecified) the value was “inactive”.
Turning to `COc1cc(N2CCC(N(C)C)CC2)ccc1Nc1ncc(Cl)c(Nc2ccccc2P(C)(C)=O)n1`, the Potency is 3.85 µM (active).
As for `CC(C)Oc1ccc2c(=O)c(-c3ccccc3)coc2c1`, the Potency was 21.7 µM (active).
For the compound `CCCc1nn(C)c2c(=O)[nH]c(-c3cc(S(=O)(=O)N4CCN(C)CC4)ccc3OCC)nc12`, the Potency entry was “inactive”.
On to `CC[C@H](CC#N)OC(=O)N[C@@H](C)c1cccc(NC(=O)Nc2ccc(-c3cnco3)c(OC)c2)c1`, for which the Potency entry was “inactive”.
On to `COc1c(C)c2c(c(O)c1C/C=C(\C)CCC(=O)OCCN1CCOCC1)C(=O)OC2`, for which the Potency entry was “inactive”.
For `CN(C)/N=N/c1nc[nH]c1C(N)=O`, the Potency entry is “inactive”.
Consider `CCN[C@H]1C[C@H](C)S(=O)(=O)c2sc(S(N)(=O)=O)cc21`, for which the Potency entry is “inactive”.
Regarding `CCOc1ccc(Nc2nc(-c3c(C)nc4ccccn34)cs2)cc1`, the Potency result is “inactive”.
As for `COC(=O)c1ccc2c(C(=Nc3ccc(N(C)C(=O)CN4CCN(C)CC4)cc3)c3ccccc3)c(O)[nH]c2c1`, the Potency was 24.3 µM (active).
As to `CS(=O)(=O)c1ccc(-c2cnc(N)c(C(=O)Nc3ccccc3)n2)cc1`, the Potency entry is “inactive”.
As to `CCOC(=O)C1=C(C)NC2=C(C(=O)CC(C)(C)C2)C1c1ccc(-c2ccccc2)cc1` (stereo unspecified), the Potency result was “inactive”.
`CN(C)CC/C=C1\c2ccccc2COc2ccccc21`: the Potency result was “inactive”.
For `Cc1cnc(Nc2ccc(OCCN3CCCC3)cc2)nc1Nc1cccc(S(=O)(=O)NC(C)(C)C)c1` the value was 19.3 µM (active); for `C=CC(=O)Nc1cc2c(Nc3ccc(F)c(Cl)c3)ncnc2cc1OCCCN1CCOCC1`, 21.7 µM (active); for `COc1ccc(CCC(=O)c2c(O)cc(O[C@@H]3O[C@H](CO)[C@@H](O)[C@H](O)[C@H]3O[C@@H]3O[C@@H](C)[C@H](O)[C@@H](O)[C@H]3O)cc2O)cc1O`, “inactive”.
In the case of `CN(C)c1ccc2nc3ccc(=[N+](C)C)cc-3sc2c1`, the Potency was 8.63 µM (active).
Take `Nc1ccccc1NC(=O)c1ccc(CNC(=O)OCc2cccnc2)cc1`: the Potency is 3.06 µM (active).
The same measure for `CC(C)C[C@H](NC(=O)[C@H](Cc1ccccc1)NC(=O)c1cnccn1)B(O)O`: 0.0137 µM (active).
For `CN1CCCC(n2nc(Cc3ccc(Cl)cc3)c3ccccc3c2=O)CC1` (stereo unspecified), the Potency is 27.3 µM (active).
The same measure for `CN(C[C@@H]1COCCO1)S(=O)(=O)Nc1ccc2ccc3ncc(-c4cnn(C)c4)cc3c(=O)c2c1`: “inactive”.
Regarding `O=C(CCCCCCC(=O)Nc1ccccc1)NO`, the Potency is 2.17 µM (active).
In the case of `c1cc(N[C@@H]2CCNC2)nc(-c2cnc3ccc(-c4cn[nH]c4)cn23)c1`, the Potency result was “inactive”.
As for `O=c1[nH]c(=O)n([C@H]2C[C@H](O)[C@@H](CO)O2)cc1Br`, the Potency entry is “inactive”.
On to `O=C(Nc1cn[nH]c1-c1nc2ccc(CN3CCOCC3)cc2[nH]1)NC1CC1`, for which the Potency result is “inactive”.
With `CC1(C)[C@@H](O)CC[C@]2(C)[C@H]3C(=O)C=C4[C@@H]5C[C@@](C)(C(=O)O)CC[C@]5(C)CC[C@@]4(C)[C@]3(C)CC[C@@H]12`, the Potency entry is “inactive”.
With `O=C1N(c2ccccc2)c2ccccc2C1(Cc1ccncc1)Cc1ccncc1`, the Potency result was “inactive”.
As for `COc1ccc2cc3[n+](cc2c1OC)CCc1cc2c(cc1-3)OCO2`, the Potency entry was “inactive”.
In the case of `Nc1nccc(Oc2ccc(NC(=O)c3c[nH]cc(-c4ccc(F)cc4)c3=O)cc2F)c1Cl`, the Potency result is “inactive”.
